Assay outcomes as filed in PubChem.
CR mimetic SO: yeast age-related superoxide inhibition as caloric restriction mimetic | AID 2690 | S. cerevisiae aged cells, superoxide DHE fluorescence; active compounds read low | 330,000 tested, 0.18% active | superoxide response (% of plate mean), % at 10 µM;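 active = superoxide response under a set limit, about three screen SD below normal, cut at about 65% in these data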;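 also: yeast aged for seven days with compound at 30 °C before DHE staining; 100% = average MFI of all compound-treated wells on the plate with controls excluded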
Efflux pump mplx: antifungal efflux pump inhibition, Nile Red retention | 330,000 tested, 0.44% active | inhibition, % at 10 µM | S. cerevisiae Candida pump triplex;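 active = plate passing quality check with inhibition over a set limit, or well fluorescence over plate mean plus 4 SD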;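 also: Nile Red retained in pooled yeast measured as flow cytometry median fluorescence; 0% = buffer negative control and 100% = Enniatin B positive control; higher means more Nile Red kept so more efflux inhibition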
GRK2 inh: human GRK2 inhibition via aptamer displacement. P25098. bead flow cytometry, FAM-aptamer displacement from GRK2. inhibition of aptamer binding, % at 10 µM. 330,000 tested, 0.59% active;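 active = inhibition of aptamer binding above 40%, roughly 3 SD of noise, on plates passing a quality check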;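 also: median bead fluorescence of bound FAM aptamer so fluorescent compounds give negative values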
ATG4B inhibitor: blocks human ATG4B protease cleavage of LC3 substrate; Q9Y4P1; ATG4B cleavage of LC3-PLA2, NBD-HPC fluorescence, 1 h; inhibition, % at 8.33 µM; 340,000 tested, 0.51% active; AID 504462; in the data active = inhibition above about 40%
Target sequence (Q9Y4P1 whole entry, looked up): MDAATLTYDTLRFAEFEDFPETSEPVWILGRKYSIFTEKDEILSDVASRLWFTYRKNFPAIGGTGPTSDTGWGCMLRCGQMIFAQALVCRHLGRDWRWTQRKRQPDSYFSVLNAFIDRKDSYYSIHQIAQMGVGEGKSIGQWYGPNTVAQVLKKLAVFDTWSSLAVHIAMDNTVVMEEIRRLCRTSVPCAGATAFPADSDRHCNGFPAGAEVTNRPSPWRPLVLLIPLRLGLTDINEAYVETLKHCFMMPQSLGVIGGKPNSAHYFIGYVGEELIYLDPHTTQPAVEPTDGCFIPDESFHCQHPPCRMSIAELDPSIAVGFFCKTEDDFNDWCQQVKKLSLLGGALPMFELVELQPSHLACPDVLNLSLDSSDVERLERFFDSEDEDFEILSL
ATG4B confirm: ATG4B (human) inhibition, single-dose confirmed; 320 tested, 92% active; shares compounds with ATG4B inhibitor; ATG4B protease fluorescent substrate cleavage assay; inhibition, % at 8.33 µM; AID 504757; in the data active = inhibition above about 39%
PLA2 ctr: PLA2 (human) inhibition in ATG4B counter-screen | shares compounds with ATG4B inhibitor | 1,600 tested, 66% active | inhibition, % at 8.33 µM | purified PLA2, NBD-C6-HPC fluorescence, 45 min; in the data active = inhibition above about 50%
Target sequence (P04054 whole entry, looked up): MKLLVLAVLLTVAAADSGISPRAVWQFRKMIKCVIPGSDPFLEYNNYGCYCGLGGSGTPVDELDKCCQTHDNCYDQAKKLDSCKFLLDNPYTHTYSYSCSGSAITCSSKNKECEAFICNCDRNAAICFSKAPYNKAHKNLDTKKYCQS
Numbers without * were called inactive; · = no result shown. The list is not random: actives were taken first. Their share in the collection is about 1.6%.

SMILES	CR mimetic SO	Efflux pump mplx	GRK2 inh	ATG4B inhibitor	PLA2 ctr	others
CSc1ncccc1C(=O)Nc1ccc2c(c1)OCCO2	96	0	0	-8	·
COc1ccccc1CNS(=O)(=O)c1ccc2c(c1)CCCN2C(C)=O	116	0	0	-2	·
Cc1cccc(CSc2nnc(-c3cccs3)n2Cc2ccco2)c1	101	0	0	68*	67*
Cc1cc(NCc2ccc(F)cc2)nc2cc(Cl)ccc12	98	0	0	51*	74*
O=C(c1ccc(COc2ccccc2Br)cc1)N1CCCCCC1	115	0	3	44*	55*
Cc1ccc2nc(N/N=C/c3ccccc3F)nc(-c3ccccc3)c2c1	104	0	1	46*	40	ATG4B confirm=75*
Cc1ccc(OCC(=O)Nc2c3c(nn2C(C)(C)C)CS(=O)(=O)C3)cc1	99	0	11	-1	·
O=C(Nc1ccccc1N1CCOCC1)c1ccc(Cl)nc1	103	0	1	7	·
CC(C)(C)c1ccc(OCCCn2ccnc2)cc1	106	0	1	-2	·
O=C(N/N=C/c1ccccc1)c1cc(=O)[nH]c2ccccc12	91	1	1	1	·
Cc1cc(N/N=C/c2ccc(F)cc2)nc(NCc2ccccc2)n1	109	0	1	71*	64*
COc1ccc(C(=O)NC(=S)Nc2ccc(CN3CCOCC3)cc2)cc1Br	83	0	0	-10	·
COc1c(F)c(F)c(C(=O)O)c(Nc2cccc(C)c2)c1F	95	0	1	6	·
Cn1c(CSCc2ccc(F)cc2)nnc1SCC(=O)Nc1nccs1	82	0	2	1	·
O=C(O)c1[nH]c2ccccc2c1C(c1cc(Cl)cc([N+](=O)[O-])c1O)c1c(C(=O)O)[nH]c2ccccc12	133	0	7	58*	40	ATG4B confirm=30
CCOc1ccc(NCc2ccccc2OCc2cccc(F)c2)cc1	90	0	2	46*	36	ATG4B confirm=60*
Cc1cc(Nc2ccc(Cl)cc2)nc(NCc2ccccc2)n1	106	0	0	44*	38	ATG4B confirm=69*
Cc1ccc(C(=O)c2cnc3ccccc3c2-c2ccccc2)cc1	105	0	0	69*	82*
COc1ccc(Cn2c(C)nc3c(c2=O)c2nc4ccccc4nc2n3Cc2ccco2)cc1	·	·	·	10	·
O=C1CC(N2CCN(c3ccc(Cl)cc3)CC2)C(=O)N1c1ccccc1 (configuration not stated)	100	0	1	-5	·
Cn1cnnc1SCC(=O)Nc1ccc(Oc2ccccc2)cc1	103	0	0	-1	·
Cc1c(Cl)cccc1NC(=S)NC1CCN(Cc2ccccc2)CC1	90	0	0	48*	58*
C=CCn1c(SCC(=O)NC2CC2)nnc1-c1cccc(OC)c1	96	0	0	-4	·
CCN(C(=O)COC(=O)Cc1ccc(F)cc1)c1c(N)n(Cc2ccccc2)c(=O)[nH]c1=O	86	0	0	-3	·
O=S(=O)(c1cccs1)N1CCN(c2ccccc2Cl)CC1	93	1	0	45*	64*
SMILES	CR mimetic SO	Efflux pump mplx	GRK2 inh	ATG4B inhibitor	PLA2 ctr	others
CN1C(=O)C(N=Nc2ccccc2C(=O)O)N(C)C1=S (configuration not stated)	127	0	1	41*	40	ATG4B confirm=70*
CC(C)(C)c1[nH]nc2c1C(c1ccc(OC(=O)c3ccco3)cc1)C(C#N)=C(N)O2 (configuration not stated)	105	0	0	83*	86*
Cc1ccccc1NC(=O)c1ccc(NC(=O)C2CC(=O)OC23CCCCC3)cc1 (configuration not stated)	·	·	·	-9	·
O=C(Oc1ccccc1Cl)C1CCN(C(=O)c2ccc(F)cc2)CC1	105	0	1	-15	·
C/C(=N\NC(=O)CSCc1ccc([N+](=O)[O-])cc1)c1cccc(Br)c1	102	0	2	-12	·
CCOC(=O)C1CCN(C(=O)c2cc3cc4ccc(OC)cc4nc3o2)CC1	113	0	1	-10	·
O/N=C(/c1ccc(F)cc1)C1CC1c1c(F)cccc1Cl (configuration not stated)	108	0	1	48*	47
NC(=O)c1ccc(Oc2ccc(Cl)c3ccccc23)c([N+](=O)[O-])c1	102	0	1	62*	54*
CCCCC(=O)NC1(C(F)(F)F)NC(=O)N(C)C1=O (configuration not stated)	74	0	1	-2	·
O=C1N[C@@H](c2ccccc2)COC(=O)[C@H](Cc2ccc(F)cc2)CC/C=C/C[C@@H]1CC(=O)N(CCO)Cc1ccccc1	120	0	3	48*	57*
O=Cc1cc(N=Nc2ccccc2Cl)ccc1O	113	0	11	56*	77*
Cc1cc(C(=O)Nc2cccc(-c3ccc(N4CCOCC4)nn3)c2)ccc1[N+](=O)[O-]	77	0	0	0	·
CC(=O)N1CCN(c2ccc(NC(=O)c3ccccc3)cc2)CC1	105	0	2	-5	·
COCCCn1c(SCC(=O)Nc2oc(C)c3c(C)n[nH]c(=O)c23)nc2ccccc2c1=O	84	0	0	-2	·
O=C(O)c1ccc(S(=O)(=O)c2ccc(Sc3ccc(C(=O)O)c(C(=O)O)c3)cc2)cc1	112	0	4	31	·
Cc1cc(C(=O)N/N=C/c2cc(Br)cc(Br)c2OC(=O)c2cccc(F)c2)n[nH]1	100	0	2	44*	42
O=C(Nc1ccccc1N1CCCC1)c1ccco1	100	0	2	3	·
CC(/C=C1\SC(=S)N(CCCC(=O)Nc2ccc(C(=O)O)cc2)C1=O)=C\c1ccccc1	97	0	5	65*	28	ATG4B confirm=41*
COc1ccc(CSCC(=O)N/N=C/c2ccc(OCC(=O)NCc3ccco3)cc2)cc1	98	0	3	-17	·
NC(=O)c1ccc(Oc2ccc(Cl)cc2)c([N+](=O)[O-])c1	99	0	2	59*	58*
Cn1cc(CCC(=O)N2CCCC(CCC(=O)NCc3ccc(F)c(F)c3)C2)cn1 (configuration not stated)	118	0	0	42*	47
CCOc1ccccc1NC(=O)c1cc(C(=O)c2cc(Br)ccc2O)coc1=N	94	0	0	56*	57*
